High-throughput results (PubChem BioAssay)
ELG1 DNA repair: blocks ELG1-dependent DNA repair in HEK293T cells; HEK293T ELG1-luciferase reporter, luminescence, 16 h; DNA damage induced by 5-fluorouridine; Potency, µM (titrated, usually from 46.1 µM), for the others: top-dose activity change, negative = inhibition, most hits filed as inhibitors; 330,000 compounds, 2.3% hits; also: % is scaled to controls: 0 for no effect and ±100 for the full control effect; nearly all actives have a fitted effect of over 55% in size
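5-Fluorouridine DNA damage + compound/DMSO, 2,000 cells/well, 16 h, 37 °C/5% CO2. ONE-Glo, 30 min RT, luminescence. Readout = decrease in reporter signal.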
KB-3-1 cytotox: KB-3-1 parental cell cytotoxicity. KB-3-1 viability, CellTiter-Glo ATP luminescence, 72 h. Potency, µM (titrated, usually from 46.1 µM), most hits filed as cytotoxic. 400,000 compounds, 1.4% hits. AID 1347075; also: % is scaled to controls: 0 for no effect and ±100 for the full control effect; nearly all actives have a fitted effect of over 60% in size
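Cells are dispensed, compounds pinned in, plates held at 37 °C for 72 h, then CellTiter-Glo is added and luminescence read after 10 minutes. Cell line: parental KB-3-1 in phenol-red-free DMEM, 10% FBS.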
KB-V1 cytotox: KB-V1 MDR subline cytotoxicity; KB-V1 MDR cells viability, CellTiter-Glo, 72 h; Potency, µM (highest dose often 46.1 µM), most hits filed as cytotoxic; 400,000 compounds, 3.4% hits; AID 1347076; also: % is scaled to controls: 0 for no effect and ±100 for the full control effect; nearly all actives have a fitted effect of over 60% in size
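Compound-treated KB-V1 multidrug-resistant cells, 72 h, 37 degrees C; viability by CellTiter-Glo. Fitted qHTS curves give the values.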
SW480 rereplic: induces DNA re-replication in SW480 colon adenocarcinoma cells; Potency, µM (top dose mostly 46.1 µM), without a hit: at the highest dose re-replication activation, hits mostly activators; 340,000 compounds, 1.8% hits; AID 624297; SW480 DNA re-replication, Hoechst DNA content imaging, 48 h; also: % of control where 0% means no effect; nearly all actives have a fitted effect of over 55% in size
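Image-based DNA-content assay: after two days of treatment, nuclei were labelled with the DNA dye Hoechst and imaged, and hits were compounds raising the count of nuclei showing high fluorescence intensity.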
MCF10A rereplic: inducers of DNA re-replication in MCF 10A breast cells; MCF 10A DNA re-replication, Hoechst nuclear intensity, 48 h; Potency, µM (doses to about 46.1 µM), inactives show top-dose activity, positive = re-replication, most hits filed as activators; 350,000 compounds, 2.9% hits; AID 624296; also: % of control where 0% means no effect; nearly all actives have a fitted effect of over 50% in size
An asterisk follows results filed as active; i = inactive; u = inconclusive; x = no result given. Hits are enriched below; roughly 8.2% of the tested compounds scored in any of these assays. Calls follow the shape of the dose curve; as a rule, active = well fitted curve in the direction sought with a large enough effect; inconclusive = small, poorly fitted or top-dose-only effect, or another doubt; inactive = no such curve, though single readings can be large; an effect the other way counts as inactive or inconclusive. Potency is read from the fitted curve at half-maximal effect.

SMILES	ELG1 DNA repair	KB-3-1 cytotox	KB-V1 cytotox	SW480 rereplic	MCF10A rereplic
CC(C)(C)NC(=S)N1CCC(C(=O)c2ccc(F)cc2)CC1	-9.8%	i	i	-6.2%	1.6%
Cc1cccc(/C=C2/S/C(=N/N=C3\CC4CCC3(C)C4(C)C)NC2=O)c1 (stereo unspecified)	-22.0%	u	20.6µM*	12.7%	u
CCc1ccc(S(=O)(=O)/N=C2\C=C(Nc3ccc(C(=O)O)cc3)C(=O)c3ccccc32)cc1	4.61µM*	u	i	9.2µM*	4.61µM*
c1coc(-c2nn3c(Cn4nnc5ccccc54)nnc3s2)c1	13.3%	i	13µM*	-7.7%	u
CCCN1C(=O)c2[nH]nc(-c3ccccc3O)c2C1c1ccc(OCc2ccccc2)c(OCC)c1 (stereo unspecified)	x	u	i	x	x
C=CC[C@H](CC(=O)N(CCO)Cc1ccccc1)C(=O)N[C@@H](C)COC(=O)[C@H](CC=C)CC(=O)OC(C)(C)C	23.1µM*	i	i	2.4%	16.1%
CN(C)CCCNc1cc(N2CCN(C)CC2)ncn1	x	i	i	x	x
Cn1cccc1/C=C(\C#N)c1ccccc1	22.0%	i	i	-9.5%	-12.8%
CCC(NC(=O)c1cccc(Cn2nc(C)c([N+](=O)[O-])c2C)c1)c1ccc(C(C)C)cc1 (stereo unspecified)	-6.3%	i	2.91µM*	-5.4%	3.8%
COc1cccc(-n2c(CN3CCN(c4ccc(C)cc4)C(C)C3)nc3ccc([N+](=O)[O-])cc3c2=O)c1 (stereo unspecified)	u	i	14.6µM*	3.8%	20.8%
CC1CCN(S(=O)(=O)c2ccc3nc(-c4ccccn4)cc(C(=O)NCCN(C)Cc4ccccc4)c3c2)CC1	13.6%	u	i	0.2%	0.731µM*
Cc1ccc(OCCCN2C(=O)C(=O)c3cc(C)ccc32)cc1	-14.4%	u	i	23.1µM*	20.6µM*
C=CCOc1c(Br)cc(/C=N/n2c(CC)n[nH]c2=S)cc1Br	-0.6%	u	u	u	16.4µM*
O=C(Nc1ccc(S(=O)(=O)NC2=NCCCCC2)cc1)c1ccc(Cl)cc1Cl	-4.9%	i	i	-5.8%	4.1%
O=C(/C=C/c1ccc(O)cc1)c1ccc(O)cc1O	u	u	u	-53.2%	14.6µM*
O=C(CSc1nncs1)Nc1ccc(N2CCCCC2)cc1	u	u	16.4µM*	-5.3%	-1.1%
CN(CC(=O)Nc1ccc(Cl)c(C(F)(F)F)c1)C(=O)c1ccc(OCC2CCCO2)cc1 (stereo unspecified)	-15.5%	u	7.31µM*	11.5%	13.6%
C[C@@H]1COC(=O)[C@@H](CC(=O)OC(C)(C)C)C/C=C\C[C@H](CC(=O)N(CCO)Cc2ccccc2)C(=O)N1	16.9%	i	u	-16.6%	-2.1%
Cc1ccc(NC(=O)C2CCCN(c3ncccn3)C2)cc1C (stereo unspecified)	u	i	i	-7.8%	14.0%
CCCCc1ccc(NC(=S)Nc2ccc(Cl)c(S(=O)(=O)N(C)C)c2)cc1	12.2%	u	23.1µM*	8.1%	u
Cc1nc2c(sc(=S)n2Cc2ccco2)c(=O)n1CC(=O)Nc1ccc(F)cc1	12.5%	i	i	-9.3%	-0.9%
Cc1cc(Sc2nnc(/N=C/N(C)C)s2)c2ccccc2n1	-4.1%	u	i	u	9.2µM*
COc1ccc2c(C)cc(SCC(=O)NC3CCCC3)nc2c1	-4.2%	i	i	-2.8%	8.1%
O=C(Nc1cccc(S(=O)(=O)NCc2ccco2)c1)c1cccc(Cl)c1	0.0%	i	i	-2.2%	-6.1%
CCN(CC)C(=O)CSc1nc2ccccc2c(=O)n1CC	-2.8%	i	i	1.6%	-17.0%
COc1ccc(-c2nnc(-c3cc4c(ccc5ccccc54)oc3=O)o2)cc1	-3.8%	i	i	-0.1%	u
